Test systems include 786-0 renal; MALME-3M melanoma; MDA-MB-231 breast; SF-268 CNS; SF-295 CNS; UACC-257 melanoma; U251 CNS; PC-3 prostate; UACC-62 melanoma; SK-MEL-2 melanoma; SN12C renal; UO-31 renal; TK-10 renal; ACHN renal; A498 renal; OVCAR-5 ovarian; OVCAR-3 ovarian; HS 578T breast; NCI/ADR-RES ovarian; BT-549 breast.
What all share (assay): NCI-60 one-dose screen, 48 h (100 = growth as untreated, 0 = no growth, -100 = all killed)
Common to all, as to details: 10 µM

About 83,000 compounds went through this panel and 20% of them were active in at least one assay; those are over-represented in the sample as a whole.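 Step 1: grow cells in 96-well plates. Step 2: add test compound at a single concentration. Step 3: incubate 48 h. Step 4: record percent growth.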 Unmarked numbers belong to inactive results. Activity calls are given as the source filed them. Rule for the calls: active = growth percent below 10; inactive = the rest.

Regarding `CCOc1ccc(/C=N/NC(=O)Cn2nc(Cc3ccc(OC)cc3)c3onc(C)c3c2=O)cc1`, the growth is -40.3% (active) with 786-0 renal; -14.5% (active) with MALME-3M melanoma; 20.7% in the test on MDA-MB-231 breast; 19% with SF-268 CNS; 20.4% with SF-295 CNS; 62.1% in the test with UACC-257 melanoma. For the same compound, the growth with U251 CNS is 4.53% (active); in the test on PC-3 prostate, 18.3%; in the test with UACC-62 melanoma, 29.2%; in the test with SK-MEL-2 melanoma, 55.9%; in the test with SN12C renal, -6.22% (active); in the test on UO-31 renal, 2.46% (active). Besides, the growth was 50.2% in the test with TK-10 renal; 13.1% in the test on ACHN renal; 48.2% in the test with A498 renal; 44.9% with OVCAR-5 ovarian; 13.7% with OVCAR-3 ovarian; 1.74% (active) with HS 578T breast. For the same compound, the figures for the growth in the test with NCI/ADR-RES ovarian and in the test on BT-549 breast were 13.2% and 23.7%, respectively.
On to `C#C[C@]1(O)CC[C@H]2[C@@H]3CC=C4c5sc(Nc6ccc(C(F)(F)F)cn6)nc5CC[C@]4(C)[C@H]3CC[C@@]21C`, for which the growth in the test on 786-0 renal is -72.4% (active); in the test with MALME-3M melanoma, -13.1% (active); in the test with MDA-MB-231 breast, -34.2% (active); in the test with SF-268 CNS, 23.2%; with SF-295 CNS, -68.8% (active); in the test on UACC-257 melanoma, -3.66% (active). The growth in the test on U251 CNS was -82.9% (active); with PC-3 prostate, 1.89% (active); in the test with UACC-62 melanoma, -45.9% (active); in the test with SK-MEL-2 melanoma, -26.8% (active); with SN12C renal, 7.3% (active); in the test on UO-31 renal it was -23.8% (active). For the same compound, the growth in the test with TK-10 renal is 12.9%; in the test with ACHN renal, 0.62% (active); in the test on A498 renal, -15.8% (active); in the test with OVCAR-5 ovarian, 9.25% (active); in the test on OVCAR-3 ovarian it was -35.8% (active); in the test on HS 578T breast, -6.11% (active). Further, the figures for the growth in the test with NCI/ADR-RES ovarian and in the test on BT-549 breast were -19.9% (active) and -50% (active), respectively.
Consider `Cc1ccc(S(=O)(=O)N2CCN(S(=O)(=O)c3oc(-c4ccccc4)nc3C#N)CC2)cc1`, for which the growth in the test with 786-0 renal is 86.6%; in the test on MALME-3M melanoma, 92.7%; with MDA-MB-231 breast it was 100%; with SF-268 CNS, 79.1%; with SF-295 CNS, 132%; in the test with UACC-257 melanoma it was 73.3%. Also, the growth in the test on U251 CNS is 84.4%; in the test with PC-3 prostate, 75%; in the test with UACC-62 melanoma, 45.3%; in the test with SK-MEL-2 melanoma, 75%; in the test on SN12C renal it was 76.8%; in the test with UO-31 renal it was 61.7%. Besides, the growth was 77% in the test on TK-10 renal; 69.4% in the test on ACHN renal; 88.4% with A498 renal; 91.1% in the test on OVCAR-5 ovarian; 92.5% in the test on OVCAR-3 ovarian; 95.2% with HS 578T breast. In addition, the growth was 83% with NCI/ADR-RES ovarian and 76.1% with BT-549 breast.
Turning to `Fc1ccc(/C=C/c2nc3ccccc3n3c(-c4ccc(Cl)cc4)nnc23)cc1`, the growth is 73.4% with 786-0 renal; 7.93% (active) in the test on MALME-3M melanoma; 70% in the test with MDA-MB-231 breast; 78% in the test on SF-268 CNS; 128% in the test on SF-295 CNS; 96.7% in the test on UACC-257 melanoma. Besides, the growth in the test with U251 CNS was 73%; in the test with PC-3 prostate, 72.5%; with UACC-62 melanoma it was 70.2%; in the test on SK-MEL-2 melanoma, 102%; with SN12C renal, 78.1%; with UO-31 renal, 53.3%. For the same compound, the growth with TK-10 renal is 112%; in the test with ACHN renal, 47.5%; in the test with A498 renal, 111%; with OVCAR-5 ovarian, 96.3%; with OVCAR-3 ovarian, 76.9%; with HS 578T breast, 80.5%. In addition, the values for the growth with NCI/ADR-RES ovarian and in the test with BT-549 breast were 70.4% and 79.3%, respectively.
With `O=[N+]([O-])c1cccc(-c2nnc3c(/C=C/c4ccccc4O)nc4ccccc4n23)c1`, the growth was 77.7% in the test with 786-0 renal; 86.5% with MALME-3M melanoma; 72.2% with MDA-MB-231 breast; 77.7% in the test with SF-268 CNS; 62.5% in the test with SF-295 CNS; 59.5% with UACC-257 melanoma. Also, the growth in the test with U251 CNS was 76.7%; in the test with PC-3 prostate, 52.2%; with UACC-62 melanoma, 16%; in the test on SK-MEL-2 melanoma, 84.1%; in the test on SN12C renal, 63.4%; with UO-31 renal it was 41.8%. The growth in the test on TK-10 renal was 112%; in the test on ACHN renal it was 35.8%; in the test on A498 renal, 89.4%; in the test with OVCAR-5 ovarian it was 81.4%; in the test on OVCAR-3 ovarian, 69.1%; in the test with HS 578T breast, 30.7%. Besides, the growth in the test with NCI/ADR-RES ovarian is 57.5%; with BT-549 breast, 62.6%.
Consider `Nc1nnc(-c2c[nH]c3ncc(Br)cc23)c(-c2c[nH]c3ccc(Br)cc23)n1`, for which the growth in the test on 786-0 renal is 36.2%; in the test on MALME-3M melanoma, 56.1%; in the test with MDA-MB-231 breast, 65%; in the test on SF-268 CNS, 46%; in the test on SF-295 CNS, 44.7%; in the test on UACC-257 melanoma it was 71%. For the same compound, the growth in the test with U251 CNS was 38.3%; in the test on PC-3 prostate, 26.6%; with UACC-62 melanoma, 24.4%; with SK-MEL-2 melanoma it was 7.13% (active); in the test with SN12C renal it was 46.9%; in the test with UO-31 renal it was 32.6%. For the same compound, the growth in the test on TK-10 renal was 67.8%; with ACHN renal it was 37.3%; in the test with A498 renal it was -13% (active); with OVCAR-5 ovarian, 62.1%; in the test with OVCAR-3 ovarian, 4.38% (active); with HS 578T breast, 24.7%. In addition, the results for the growth in the test with NCI/ADR-RES ovarian and in the test with BT-549 breast were 52.9% and 6.94% (active), respectively.
For `O=C(c1ccccc1)c1ccc2nc(-c3ccccc3Br)[nH]c2c1`, the growth in the test on 786-0 renal is -89.9% (active); in the test with MALME-3M melanoma it was -68.4% (active); in the test on MDA-MB-231 breast it was -8.52% (active); with SF-268 CNS it was -2.6% (active); in the test with SF-295 CNS, 11.2%; in the test with UACC-257 melanoma it was -59.1% (active). In addition, the growth was -94.7% (active) in the test on U251 CNS; -19.4% (active) with PC-3 prostate; -47.5% (active) with UACC-62 melanoma; -93.9% (active) in the test on SK-MEL-2 melanoma; -42.8% (active) in the test with SN12C renal; -99.1% (active) with UO-31 renal. The growth with TK-10 renal was -77.7% (active); with ACHN renal, -98.2% (active); in the test on A498 renal, 9.77% (active); in the test with OVCAR-5 ovarian, -65.8% (active); in the test with OVCAR-3 ovarian, -80.3% (active); in the test on HS 578T breast it was 29%. For the same compound, the growth in the test on NCI/ADR-RES ovarian was 0.18% (active); in the test with BT-549 breast, -76.4% (active).

The values are drawn from PubChem BioAssay (NCI).
